KCNQ2 pot – KCNQ2 (rat) channel potentiation; actives 0.54% (n = 310,000); B-score at 10 µM; CHO-K1 KCNQ2, FluxOR thallium flux fluorescence; stronger effect = higher value; O88943;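 active means fluorescence ratio B-score at least 3 SD of library B-scores, with initial fluorescence B-score within 3 of them, cut at about 5.3 in these data; same plate scores as AID 2156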;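 further: B-score of peak minus minimum over baseline fluorescence ratio after K+ and Tl+ stimulus; positive B-score means potentiation of KCNQ2 with more thallium influx and brighter signal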
KCNQ2 block – blocks the rat KCNQ2 potassium channel | O88943 | B-score at 10 µM | AID 2156 | CHO-K1 KCNQ2, FluxOR thallium flux, 20 min; stronger effect = lower value | actives 1.1% (n = 310,000);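 active means fluorescence ratio B-score at most minus 3 library SDs, with starting brightness B-score within 2 library SDs, cut at about -5.5 in these data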
KCNQ2 inh conf – confirmation of rat KCNQ2 potassium channel inhibitors | activity change, negative = inhibition, % at 10 µM | actives 57% (n = 1,000) | KCNQ2-expressing cells, thallium flux, inhibition; stronger effect = lower value | shares compounds with KCNQ2 block
KCNQ1 spec – selectivity of KCNQ2 inhibitors against human KCNQ1; shares compounds with KCNQ2 block; KCNQ1-expressing cells, FluxOR thallium flux fluorescence; stronger effect = lower value; activity change, negative = inhibition, % at 10 µM; actives 15% (n = 1,000); AID 493026;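 active means activity change at least 3 SD of negative controls below their mean in both duplicate wells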;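 further: CHO cells stably transfected with KCNQ1 and depolarized by potassium stimulus; peak minus minimum fluorescence over baseline after thallium addition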
CHO Tl ctr – activity in parental CHO cells lacking KCNQ2; shares compounds with KCNQ2 block; thallium flux counter-screen; stronger effect = lower value; activity change, % at 10 µM; actives 14% (n = 1,000)
KCNQ2 patch conf – confirmation of rat KCNQ2 potassium channel inhibitors; calls only at 10 µM; shares compounds with KCNQ2 block; KCNQ2-expressing cells, automated patch clamp current; actives 49% (n = 550); AID 588531
Of the large screens only hits and unclear results are named; the others gave an inactive call (follow-up assays come after a bar, where shown). An excerpt weighted towards active compounds, which were near 1.6% of everything screened. Unless noted, how the calls were made is not given here.

CC(Oc1cccc(Cl)c1)C(=O)N(C)CC(=O)Nc1ccc(N2CCOCC2)cc1 (stereo not given)	none
CSCCC(NC(=O)c1ccccc1Br)C(=O)N1CCC(C)CC1 (stereo not given)	KCNQ2 block -11.5 | KCNQ2 inh conf -35.5% | KCNQ1 spec -39.0% | CHO Tl ctr -30.0% | KCNQ2 patch conf active
S=C1NC[C@H](c2ccccc2)N1CCCCC1CCCCC1	none
CCOc1ccc(C(=O)N2CCCC2)cc1	none
CC(C)CN(CC(C)C)S(=O)(=O)c1cc([N+](=O)[O-])ccc1N1CCCCCC1	KCNQ2 block -6.1
Cc1cccc(NC(=O)Nc2ccccc2[N+](=O)[O-])n1	none
CCOC(=O)c1c(CSC(=N)N)n(C)c2cc(Br)c(OC(C)=O)cc12	none (no result: KCNQ2 pot)
COc1cc(/C=C/C(=O)Nc2cc(S(=O)(=O)N3CCOCC3)ccc2N2CCCC2)cc(OC)c1OC	none (no result: KCNQ2 pot)
CCOc1ccc(CN2CCCC(CO)(Cc3ccccc3F)C2)cc1 (stereo not given)	none
CCC(C)NC(=O)c1cn(CC)c2ccc(S(=O)(=O)N3CCCCCC3)cc2c1=O (stereo not given)	none (no result: KCNQ2 pot)
CN(C(=O)COc1ccc(Cl)cc1Cl)C1(C)CCS(=O)(=O)C1 (stereo not given)	none
CCCCC(=O)Nc1ccc(NCc2ccc(C)s2)cc1	KCNQ2 pot 30.1
COc1cc2cc(C(c3nnnn3C3CCCCC3)N(C)C3CCCCC3)c(=O)[nH]c2cc1OC (stereo not given)	KCNQ2 block -11.1 | KCNQ2 inh conf inactive | KCNQ1 spec inactive | CHO Tl ctr inactive
Cc1oc2c(cc(NS(=O)(=O)c3ccc(F)cc3)c3ccccc32)c1C(=O)O	none (no result: KCNQ2 pot)
CN1C(=O)[C@@H]2C[C@@]3([C@@]45C[C@H]6C(=O)N(C)[C@@H](Cc7ccccc7)C(=O)N6[C@@H]4Nc4ccccc45)c4ccccc4N[C@H]3N2C(=O)[C@@H]1Cc1ccccc1	none
O=C(COC(=O)c1cccc(Br)c1)NCCNC(=O)COC(=O)c1cccc(Br)c1	none (no result: KCNQ2 pot)
COCCn1cnc2c(c1=O)c1nc3ccccc3nc1n2/N=C/c1cccc(OC)c1	none (no result: KCNQ2 pot)
CC(C)NC(=O)C1CCN(C2CCN(C(=O)c3ccc4cccc(F)c4n3)CC2)CC1	none (no result: KCNQ2 pot)
Cc1ccc(SCc2cn3c(C)csc3n2)cc1	KCNQ2 block -8.1 | KCNQ2 inh conf inactive | KCNQ1 spec inactive | CHO Tl ctr inactive
CS(=O)(=O)N1CCCC(C(=O)Nc2ccc3c(c2)OCCO3)C1 (stereo not given)	none (no result: KCNQ2 pot)
CCOc1ccc(NC(=O)c2sccc2-n2cccc2)cc1	none (no result: KCNQ2 pot)
COC(=O)N(NC(=O)C(O)(c1ccccc1)c1ccccc1)c1ccccc1	KCNQ2 block -6.99 | KCNQ2 inh conf inactive | KCNQ1 spec inactive | CHO Tl ctr inactive
O=C(O)c1ccccc1N(c1ccccc1)c1ccccc1	none (no result: KCNQ2 pot)
N#Cc1ccc(/C=C/C(=O)c2cccnc2)cc1	KCNQ2 block -11 | KCNQ2 inh conf -29% | KCNQ1 spec inactive | CHO Tl ctr inactive | KCNQ2 patch conf inactive
O=C1CCC(=O)N1c1ccc(NC2CCN(Cc3ccccc3)CC2)c([N+](=O)[O-])c1	none (no result: KCNQ2 pot)
CC(C)NS(=O)(=O)c1ccc(CCC(=O)N2CCCCC2)cc1	none
COCCN(Cc1ccccc1)C(=O)c1cc(-c2ccc(OC)c(OC)c2)nc2ccccc12	KCNQ2 block -8.9 | KCNQ2 inh conf -30% | KCNQ1 spec inactive | CHO Tl ctr inactive | KCNQ2 patch conf active
Cn1c(-c2ccc(F)cc2)cnc1NCc1ccc(C#N)cc1	none (no result: KCNQ2 pot)
O=C(N/N=C/c1cc(Br)c(O)c(Br)c1)c1cc2c(ccc3ccccc32)o1	KCNQ2 block -11 | KCNQ2 inh conf -53% | KCNQ1 spec -50% | CHO Tl ctr -54% | KCNQ2 patch conf inactive
CC(=O)N1c2ccc(S(=O)(=O)NCC3CCC(C(=O)N4CCCC(C)C4)CC3)cc2CC1C (stereo not given)	none
Cc1[nH]c2ccccc2c1C(=O)C(=O)NCc1cccs1	none (no result: KCNQ2 pot)
S=C(Nc1cccc(Cl)c1Cl)N1CCC2(CC1)OCCO2	none
C=CCn1c(NCc2c[nH]c3ccccc23)nc2ccccc21	KCNQ2 block -10 | KCNQ2 inh conf -30% | KCNQ1 spec inactive | CHO Tl ctr inactive | KCNQ2 patch conf active
CCn1c(N2CCN(C(=O)C34CC5CC(CC(C5)C3)C4)CC2)nc2ccccc21	KCNQ2 block -8.62 | KCNQ2 inh conf -40.0% | KCNQ1 spec -37.0% | CHO Tl ctr -36.5% | KCNQ2 patch conf active
COc1cccc(OC)c1OCCCOc1c(OC)cccc1OC	none (no result: KCNQ2 pot)
CN(Cc1ccccc1)Cc1c(F)cccc1F	KCNQ2 pot 6.6
C/C=C/c1ccc(OCC(=O)NCc2ccccc2OC)c(OC)c1	KCNQ2 block -6.66 | KCNQ2 inh conf inactive | KCNQ1 spec inactive | CHO Tl ctr inactive
COc1cc(-c2cc(C(=O)Nc3c(Cl)cc(Cl)cc3Cl)c3ccccc3n2)cc(OC)c1OC	KCNQ2 block -7.2 | KCNQ2 inh conf -25% | KCNQ1 spec inactive | CHO Tl ctr inactive | KCNQ2 patch conf active
CN(c1ccccc1)S(=O)(=O)c1cccc(NC(=O)CSc2nncn2C)c1	none
O=C1c2ccccc2C(Nc2ccc(Cl)cn2)N1Cc1ccccc1 (stereo not given)	KCNQ2 block -6.49
N=c1n(Cc2ccccc2)c2ccccc2n1CC(O)c1ccco1 (stereo not given)	none
O=C(NCc1nnnn1-c1ccc(F)c(F)c1)c1ccc2c(c1)OCO2	none
CCOC(=O)c1c(NC(=S)Nc2ccc(F)cc2)sc2c1CCC2	KCNQ2 block -7 | KCNQ2 inh conf inactive | KCNQ1 spec inactive | CHO Tl ctr inactive
CCN(CC(=O)Nc1c(F)cccc1F)C(=O)CCNC(=O)c1ccc([N+](=O)[O-])cc1	none (no result: KCNQ2 pot)
COc1ccc(C(=O)N/C(=C/c2ccco2)C(=O)N2CCCCCC2)cc1	none (no result: KCNQ2 pot)
O=c1c2ccccc2nc(COc2ccccc2)n1/N=C/c1ccc(O)c(O)c1	none (no result: KCNQ2 pot)
O=C(c1ccc(Br)cc1)N1CCN(Cc2ccccc2)CC1	none (no result: KCNQ2 pot)
Cn1cc(/C=N\O)nc2c(=O)n(-c3ccccc3)c(=O)nc1-2	none (no result: KCNQ2 pot)
O=C(O)CSc1nnc(-c2ccc(Cl)cc2Cl)n1-c1ccccc1	none
CN(C)S(=O)(=O)c1cccc(NC(=O)CC23CC4CC(CC(C4)C2)C3)c1	none
Cc1ccc2c(C)c(C(=O)N(C)Cc3nccn3C)oc2c1C	KCNQ2 block -7.6 | KCNQ2 inh conf inactive | KCNQ1 spec inactive | CHO Tl ctr inactive
COc1ccc(CNC(=S)Nc2ccccc2-c2ccccc2)cc1	KCNQ2 block -7.6 | KCNQ2 inh conf -32% | KCNQ1 spec inactive | CHO Tl ctr inactive | KCNQ2 patch conf active
COc1cccc(NC(=O)Nc2ccc(C(C)(C)C)cc2)c1	KCNQ2 block -8.7 | KCNQ2 inh conf inactive | KCNQ1 spec inactive | CHO Tl ctr inactive
CCN(CC(=O)NCc1ccc(Cl)cc1)C(=O)c1oc2ccccc2c1C	KCNQ2 block -7 | KCNQ2 inh conf -19.0% | KCNQ1 spec inactive | CHO Tl ctr inactive | KCNQ2 patch conf active
CC1CCCCN1C(=O)COC(=O)C1CCN(S(=O)(=O)c2ccc3c(c2)OCCO3)CC1 (stereo not given)	none
O=C(COc1ccccc1)Nn1c(-c2ccccc2)nc2ccccc2c1=O	none
COc1ccc2c(C)cc(SCc3c(C)noc3C)nc2c1	KCNQ2 block -10.4 | KCNQ2 inh conf inactive | KCNQ1 spec inactive | CHO Tl ctr inactive
COc1ccc2oc(C(=O)N3CCN(C(c4ccccc4)c4ccccc4)CC3)c(C)c2c1	KCNQ2 block -10 | KCNQ2 inh conf inactive | KCNQ1 spec inactive | CHO Tl ctr inactive
c1ccc(Oc2cnc3ccccc3n2)cc1	none
COc1ccc(NC(=O)c2c(-c3ccccc3)noc2C)c(OC)c1	none (no result: KCNQ2 pot)
CCN1C(C(=O)c2ccccc2)=C(Nc2ccccc2C)c2ccccc2S1(=O)=O	KCNQ2 block -6.9 | KCNQ2 inh conf -34% | KCNQ1 spec -27% | CHO Tl ctr inactive | KCNQ2 patch conf inactive
CC(=O)NCC1CCCN(C(=O)c2ccc(OC3CCN(Cc4ccccn4)CC3)cc2)C1 (stereo not given)	none
CCOc1ccc2c(c1)-c1c(ssc1=S)C(C)(C)N2C(=O)c1ccco1	KCNQ2 block -8.8 | KCNQ2 inh conf inactive | KCNQ1 spec inactive | CHO Tl ctr inactive
O=C1/C(=C/c2ccccc2)SC(=S)N1N1C(=O)C2CC2C1=O (stereo not given)	none (no result: KCNQ2 pot)
